Assay [1] is described as follows: Caspase-3/7 induction in HepG2 cells by small molecules, qHTS assay (AID 1346978). Also: nearly all actives have a fitted effect of over 15% in size. The method, boiled down: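 Wild-type HepG2 cells, 2,000/well, settled 5 hr at 37 C and 5% CO2, then compound-treated for 17 hr; caspase-3/7 activity read by luminescent Caspase-Glo 3/7 after 30 min at room temperature.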
A short description of assay [2]: Caspase-3/7 induction in CHO-K1 cells by small molecules, qHTS cell viability counter screen (AID 1346979). Also: nearly all actives have a fitted effect of over 35% in size. The method, boiled down: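 CellTiter-Fluor viability check, qHTS format: wild-type CHO-K1, 16hr compound treatment, 1hr reagent incubation, fluorescence read.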
Assay [3] in a line: Caspase-3/7 induction in CHO-K1 cells by small molecules, qHTS assay (AID 1346980). Also: nearly all actives have a fitted effect of over 15% in size. Summed up:
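Wild-type CHO-K1 cells exposed to compounds for 17hr at 37 C, 5% CO2. Caspase-3/7 activity then measured by Caspase-Glo 3/7 luminescence after 30min at room temperature.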
In general terms: qHTS replaces the single test concentration by a dilution series.

Assay [4] in a line: Caspase-3/7 induction in HepG2 cells by small molecules, qHTS cell viability counter screen (AID 1346981). Also: series mostly up to about 92 µM; nearly all actives have a fitted effect of over 30% in size. Summed up: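 Fluorescence read-out of live-cell protease activity (CellTiter-Fluor) after 1 hr with reagent. This was measured in the same wells as the caspase-3/7 luminescence, on HepG2 cells exposed to DMSO-dissolved compounds for 16 hr at 37 C.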
The target in assay [5] is Voltage-gated inwardly rectifying potassium channel KCNH2 (Homo sapiens) (UniProt Q12809). As to the kind of experiment: Human Ether-a-go-go-Related Gene (hERG) channel small molecule antagonists: fluorescence cell-based qHTS assay (AID 1671200).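 Also: hERG-expressing U2OS cells given a thallium stimulus after FluxOR II dye loading; series mostly up to about 77 µM; nearly all actives have a fitted effect of over 50% in size.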 Summed up: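 Kinetic two-minute fluorescence traces, sampled at 1 s, were collected following thallium stimulus of U2OS cells (1000 per well) that had been cultured overnight at 37 C and loaded with FluxOR II.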
(The hERG channel carries a current that helps repolarise heart muscle cells.)

The target of assay [6] is Cytochrome P450 2D6 (Homo sapiens) (UniProt P10635). Kind of assay: Cytochrome P450 Family 2 Subfamily D Member 6 (CYP2D6) small molecule antagonists: luciferase reporter qHTS assay (AID 1671196). Also: nearly all actives have a fitted effect of over 50% in size. Also: potency is read from the fitted curve at half-maximal effect. As to activity change, negative = inhibition: series mostly up to about 120 µM. The method, boiled down:
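Luminogenic proluciferin substrate, CYP2D6 enzyme; 10 min RT preincubation with compound, NADPH regeneration system added, 1 h RT. Stop/detection reagent, 20 min RT, luminescence read (RLU). Signal proportional to CYP activity.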
For orientation: In a reporter assay the amount or activity of a reporter protein is the signal.

For assay [7], the target named is Cytochrome P450 2C19 (Homo sapiens) (UniProt P33261). As to the kind of experiment: Cytochrome P450 Family 2 Subfamily C Member 19 (CYP2C19) small molecule antagonists: luciferase reporter qHTS assay (AID 1671197). Also: nearly all actives have a fitted effect of over 65% in size. Also: potency is read from the fitted curve at half-maximal effect. As to activity change, negative = inhibition: series mostly up to about 120 µM. The method, boiled down:
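First, compounds are pinned into enzyme-substrate mix and held 10 min at room temperature. Second, NADPH regeneration solution is added and plates incubate 1 h at 37C. Third, detection reagent is added and luminescence read after 20 min.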

Assay [8] deals with Cytochrome P450 2C9 (Homo sapiens) (UniProt P11712). As to the kind of experiment: Cytochrome P450 Family 2 Subfamily C Member 9 (CYP2C9) small molecule antagonists: luciferase reporter qHTS assay (AID 1671198). Also: nearly all actives have a fitted effect of over 50% in size. Also: potency is read from the fitted curve at half-maximal effect. As to activity change, negative = inhibition: series mostly up to about 120 µM. The method, boiled down: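 P450-Glo proluciferin substrate with CYP2C9 enzyme; 10 min RT preincubation, then NADPH regeneration 1 h at 37C; luciferin detection reagent 20 min RT, luminescence in relative luminescence units.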

The target of assay [9] is Cytochrome P450 3A4 (Homo sapiens) (UniProt P08684). Kind of assay: Cytochrome P450 Family 3 Subfamily A Member 4 (CYP3A4) small molecule antagonists: luciferase reporter qHTS assay (AID 1671201). Also: nearly all actives have a fitted effect of over 50% in size. Also: potency is read from the fitted curve at half-maximal effect. As to activity change, negative = inhibition: series mostly up to about 120 µM. The method, boiled down:
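Proluciferin-to-luciferin conversion by CYP3A4, NADPH-regenerated, 1 h RT; luminescence read as RLU. Ketoconazole as control.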

The target in assay [10] is Cytochrome P450 1A2 (Homo sapiens) (UniProt P05177). As to the kind of experiment: Cytochrome P450 Family 1 Subfamily A Member 2 (CYP1A2) small molecule antagonists: luciferase reporter qHTS assay (AID 1671199). Also: nearly all actives have a fitted effect of over 50% in size. Also: potency is read from the fitted curve at half-maximal effect. As to activity change, negative = inhibition: series mostly up to about 120 µM. The method, boiled down: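 Luminescence readout (relative luminescence units) after luciferin detection reagent, 20 min RT. Preceded by 1 h room-temperature CYP1A2 reaction with NADPH regeneration solution following 10 min compound preincubation with enzyme and proluciferin substrate. Furafylline positive control.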

The target of assay [11] is Nuclear receptor subfamily 1 group I member 2 (Homo sapiens) (UniProt O75469). Kind of assay: Human pregnane X receptor (PXR) small molecule agonists, qHTS assay (AID 1346982). Also: nearly all actives have a fitted effect of over 35% in size. Summed up: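 HepG2 PXR-Luc reporter line, 5% charcoal-stripped FBS; 5 hr pre-incubation, compound (DMSO) 24 hr at 37 C/5% CO2; ONE-Glo 30 min RT; luminescence read-out.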
Assay [12] concerns the target Nuclear receptor subfamily 1 group I member 2 (Rattus norvegicus) (UniProt Q9R1A7). As to the kind of experiment: Rat pregnane X receptor (rPXR) activation by small molecules, qHTS assay (AID 1346983). Also: nearly all actives have a fitted effect of over 20% in size. To be noted: rPXR luciferase reporter cells, One-Glo luminescence, 24 h; max activation: hits give high values. Summed up: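 Cell-based rPXR activation assay: rPXR cells, 2,000 per well, rested 5hr at 37 C, then exposed to compounds in DMSO for 24 hr at 37 C. Luciferase activity read by One-Glo luminescence after 30 min at room temperature.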

Assay [13] has as its target Nuclear receptor subfamily 1 group I member 2 (Homo sapiens) (UniProt O75469). Kind of assay: CYP3A4 induction through human pregnane X receptor (PXR) by small molecules, qHTS assay (AID 1346984). Also: nearly all actives have a fitted effect of over 40% in size. The method, boiled down: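 HepG2-derived DPX-2 line carrying PXR plus a CYP3A4-promoter luciferase reporter; cells plated 5 hr, compound-exposed 24 hr at 37C. CYP3A4 activity probed with 3uM (final) Luciferin-IPA for 3hr, then luciferase read after One-Glo.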

Assay [14] shares this target. Kind of assay: Human pregnane X receptor (PXR) activation by small molecules, qHTS assay (AID 1346985). Also: nearly all actives have a fitted effect of over 40% in size. The method, boiled down: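 DPX-2 cells (HepG2 co-transfected with a PXR response element and a CYP3A4-promoter luciferase construct) were seeded at 2,000 per well, rested 5 hr at 37C, then exposed to DMSO-dissolved compounds for 24 hr. Activation was read as luciferase luminescence.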

The structures appear in SMILES notation. A number with no mark means an inactive call. Inconclusive results are not listed. Activity calls are given as the source filed them. Calls follow the shape of the dose curve; as a rule, active = well fitted curve in the direction sought with a large enough effect in the repeat runs; inconclusive = weak or mixed curves; inactive = no such curve, though single readings can be large; an effect the other way counts as inactive or inconclusive.
% is scaled to controls: 0 for no effect and ±100 for the full control effect.

Sequence of Cytochrome P450 2C19 (Homo sapiens) (P33261 whole entry, looked up): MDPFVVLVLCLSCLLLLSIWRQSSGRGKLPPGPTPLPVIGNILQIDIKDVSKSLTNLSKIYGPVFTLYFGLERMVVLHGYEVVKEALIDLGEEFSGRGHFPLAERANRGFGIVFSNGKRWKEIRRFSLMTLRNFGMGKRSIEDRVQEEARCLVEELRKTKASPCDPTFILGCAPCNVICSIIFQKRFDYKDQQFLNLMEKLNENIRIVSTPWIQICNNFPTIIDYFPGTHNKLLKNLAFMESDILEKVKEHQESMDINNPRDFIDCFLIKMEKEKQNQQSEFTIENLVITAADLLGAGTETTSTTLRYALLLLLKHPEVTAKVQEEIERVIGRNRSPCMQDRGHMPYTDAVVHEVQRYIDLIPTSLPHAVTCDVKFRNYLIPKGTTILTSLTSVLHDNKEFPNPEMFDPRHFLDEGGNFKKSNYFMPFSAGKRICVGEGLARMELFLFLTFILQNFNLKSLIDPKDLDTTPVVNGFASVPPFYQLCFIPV
Sequence of Cytochrome P450 2D6 (Homo sapiens) (P10635 whole entry, looked up): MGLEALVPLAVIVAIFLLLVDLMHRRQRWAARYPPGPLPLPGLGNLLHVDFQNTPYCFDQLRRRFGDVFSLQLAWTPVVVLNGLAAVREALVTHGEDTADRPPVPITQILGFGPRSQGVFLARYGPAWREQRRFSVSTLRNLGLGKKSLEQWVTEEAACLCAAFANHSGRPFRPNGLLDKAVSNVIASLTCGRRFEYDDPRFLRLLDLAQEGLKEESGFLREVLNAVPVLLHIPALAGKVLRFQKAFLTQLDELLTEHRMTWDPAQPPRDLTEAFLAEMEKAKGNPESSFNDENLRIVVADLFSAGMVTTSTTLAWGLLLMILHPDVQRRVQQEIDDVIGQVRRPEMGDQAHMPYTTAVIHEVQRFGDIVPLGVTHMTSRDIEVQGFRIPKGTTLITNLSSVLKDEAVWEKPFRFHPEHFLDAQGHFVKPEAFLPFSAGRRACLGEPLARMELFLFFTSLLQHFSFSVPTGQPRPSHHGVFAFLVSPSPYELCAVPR
Sequence of Cytochrome P450 2C9 (Homo sapiens) (P11712 whole entry, looked up): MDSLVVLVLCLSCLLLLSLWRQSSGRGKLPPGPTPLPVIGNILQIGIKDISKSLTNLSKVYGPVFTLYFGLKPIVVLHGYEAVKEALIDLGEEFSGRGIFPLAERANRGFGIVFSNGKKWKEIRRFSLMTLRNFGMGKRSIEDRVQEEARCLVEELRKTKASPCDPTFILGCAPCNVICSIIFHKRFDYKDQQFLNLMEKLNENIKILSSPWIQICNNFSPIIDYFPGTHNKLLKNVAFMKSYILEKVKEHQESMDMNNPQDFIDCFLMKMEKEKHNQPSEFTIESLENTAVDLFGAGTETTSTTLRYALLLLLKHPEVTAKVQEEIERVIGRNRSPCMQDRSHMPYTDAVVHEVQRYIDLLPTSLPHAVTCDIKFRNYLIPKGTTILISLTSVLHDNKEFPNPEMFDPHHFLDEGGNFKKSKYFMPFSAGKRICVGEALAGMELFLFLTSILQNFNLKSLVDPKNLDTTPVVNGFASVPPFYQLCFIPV
Sequence of Cytochrome P450 1A2 (Homo sapiens) (P05177 whole entry, looked up): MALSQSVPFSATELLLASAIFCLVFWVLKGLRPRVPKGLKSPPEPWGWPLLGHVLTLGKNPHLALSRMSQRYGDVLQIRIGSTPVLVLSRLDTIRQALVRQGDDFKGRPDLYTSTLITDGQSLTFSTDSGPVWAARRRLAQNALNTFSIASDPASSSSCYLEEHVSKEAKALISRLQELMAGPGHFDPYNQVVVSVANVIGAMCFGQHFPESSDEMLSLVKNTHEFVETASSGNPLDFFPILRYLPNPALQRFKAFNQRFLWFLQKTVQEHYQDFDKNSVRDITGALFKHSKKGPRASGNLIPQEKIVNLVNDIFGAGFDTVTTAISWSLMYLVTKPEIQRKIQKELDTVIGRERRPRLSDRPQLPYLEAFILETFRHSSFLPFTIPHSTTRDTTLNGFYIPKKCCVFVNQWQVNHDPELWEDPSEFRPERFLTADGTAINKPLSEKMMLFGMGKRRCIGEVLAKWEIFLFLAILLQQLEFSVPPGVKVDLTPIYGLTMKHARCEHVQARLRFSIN
Sequence of Nuclear receptor subfamily 1 group I member 2 (Homo sapiens) (O75469 whole entry, looked up): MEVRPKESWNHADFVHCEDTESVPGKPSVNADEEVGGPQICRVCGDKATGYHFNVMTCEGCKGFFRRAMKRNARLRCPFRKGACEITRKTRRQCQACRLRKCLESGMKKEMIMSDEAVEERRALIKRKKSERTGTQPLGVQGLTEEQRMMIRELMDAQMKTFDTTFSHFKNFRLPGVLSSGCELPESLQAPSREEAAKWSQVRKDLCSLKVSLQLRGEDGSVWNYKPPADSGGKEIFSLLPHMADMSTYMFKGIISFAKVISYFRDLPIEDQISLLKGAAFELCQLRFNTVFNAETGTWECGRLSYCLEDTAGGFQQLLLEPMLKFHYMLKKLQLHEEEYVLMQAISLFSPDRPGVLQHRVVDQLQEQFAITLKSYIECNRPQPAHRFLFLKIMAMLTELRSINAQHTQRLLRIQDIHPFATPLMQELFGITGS
Sequence of Cytochrome P450 3A4 (Homo sapiens) (P08684 whole entry, looked up): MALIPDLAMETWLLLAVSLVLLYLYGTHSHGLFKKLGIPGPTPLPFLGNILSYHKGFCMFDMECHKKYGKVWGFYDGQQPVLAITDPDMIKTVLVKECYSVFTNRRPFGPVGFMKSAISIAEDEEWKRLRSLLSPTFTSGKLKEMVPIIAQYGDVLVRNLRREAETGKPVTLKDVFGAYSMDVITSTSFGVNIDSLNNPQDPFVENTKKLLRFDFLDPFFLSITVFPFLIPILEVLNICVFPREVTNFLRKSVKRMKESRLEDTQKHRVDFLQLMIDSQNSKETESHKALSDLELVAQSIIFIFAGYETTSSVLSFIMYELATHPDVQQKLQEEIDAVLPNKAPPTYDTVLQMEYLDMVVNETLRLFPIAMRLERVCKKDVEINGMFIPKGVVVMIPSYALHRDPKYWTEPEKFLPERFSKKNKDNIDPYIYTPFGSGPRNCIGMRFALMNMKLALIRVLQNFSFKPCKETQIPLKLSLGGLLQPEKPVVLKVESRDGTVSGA
Sequence of Voltage-gated inwardly rectifying potassium channel KCNH2 (Homo sapiens) (Q12809 whole entry, looked up): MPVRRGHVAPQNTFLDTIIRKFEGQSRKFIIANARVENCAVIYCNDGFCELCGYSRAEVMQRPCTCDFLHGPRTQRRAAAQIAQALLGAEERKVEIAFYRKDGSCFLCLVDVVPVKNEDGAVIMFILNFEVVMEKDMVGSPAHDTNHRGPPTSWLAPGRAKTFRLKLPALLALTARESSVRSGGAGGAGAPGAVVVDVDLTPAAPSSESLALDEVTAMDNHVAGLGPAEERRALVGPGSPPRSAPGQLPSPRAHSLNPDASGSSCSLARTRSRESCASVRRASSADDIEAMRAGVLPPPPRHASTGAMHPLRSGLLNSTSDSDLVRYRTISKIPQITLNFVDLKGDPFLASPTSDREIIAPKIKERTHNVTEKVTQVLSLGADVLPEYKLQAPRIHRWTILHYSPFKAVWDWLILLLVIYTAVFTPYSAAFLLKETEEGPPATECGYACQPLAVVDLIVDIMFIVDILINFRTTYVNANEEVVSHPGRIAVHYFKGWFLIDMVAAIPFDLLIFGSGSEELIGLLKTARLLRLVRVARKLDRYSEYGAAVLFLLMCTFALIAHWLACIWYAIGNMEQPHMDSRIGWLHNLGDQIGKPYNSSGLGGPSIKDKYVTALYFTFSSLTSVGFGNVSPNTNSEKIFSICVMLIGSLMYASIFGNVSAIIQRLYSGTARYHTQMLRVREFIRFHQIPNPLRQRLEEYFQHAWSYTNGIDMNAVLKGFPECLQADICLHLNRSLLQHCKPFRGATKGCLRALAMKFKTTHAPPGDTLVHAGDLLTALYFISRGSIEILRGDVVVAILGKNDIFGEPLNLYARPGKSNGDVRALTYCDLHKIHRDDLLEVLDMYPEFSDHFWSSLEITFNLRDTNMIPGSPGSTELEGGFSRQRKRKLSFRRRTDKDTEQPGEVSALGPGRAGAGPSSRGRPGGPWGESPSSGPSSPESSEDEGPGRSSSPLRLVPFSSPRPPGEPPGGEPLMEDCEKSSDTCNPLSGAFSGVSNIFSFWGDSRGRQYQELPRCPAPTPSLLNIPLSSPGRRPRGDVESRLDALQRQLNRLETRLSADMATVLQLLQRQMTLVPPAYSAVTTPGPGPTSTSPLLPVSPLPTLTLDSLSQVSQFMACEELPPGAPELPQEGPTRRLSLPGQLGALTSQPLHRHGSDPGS
Sequence of Nuclear receptor subfamily 1 group I member 2 (Rattus norvegicus) (Q9R1A7 whole entry, looked up): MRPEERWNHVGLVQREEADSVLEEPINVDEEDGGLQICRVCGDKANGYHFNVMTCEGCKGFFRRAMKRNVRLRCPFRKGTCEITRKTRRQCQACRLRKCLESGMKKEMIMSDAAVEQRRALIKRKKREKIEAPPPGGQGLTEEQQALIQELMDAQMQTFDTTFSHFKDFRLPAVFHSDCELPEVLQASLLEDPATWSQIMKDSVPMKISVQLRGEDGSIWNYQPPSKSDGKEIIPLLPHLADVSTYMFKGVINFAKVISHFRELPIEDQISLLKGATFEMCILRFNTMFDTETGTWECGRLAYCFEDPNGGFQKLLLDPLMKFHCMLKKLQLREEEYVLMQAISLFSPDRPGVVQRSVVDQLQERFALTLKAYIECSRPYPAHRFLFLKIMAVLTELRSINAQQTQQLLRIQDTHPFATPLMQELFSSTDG

With `C1CCC2=NCCCN2CC1`, the result in assay [1] and in [3] was inactive. For the same compound, the Potency result in assay [2], in assay [4] and in assay [5] was “inactive” throughout.
With `CCC(=O)OCc1ccccc1`, the compound was classed as inactive in [1] and in assay [3]. Further, the Potency result in assay [2], in assay [4], in [6], in assay [7], in assay [8] and in [5] was “inactive” each time. In addition, in assay [9], the Potency entry was “inactive”.
For the compound `CCOC(=O)CCC(=O)OCC`, the compound was classed as inactive in assay [1] and in assay [3]. The Potency result in assay [2], in assay [4], in assay [6], in assay [7], in assay [10] and in assay [5] was “inactive” each time. The Potency result in [9] is “inactive”. Also, in assay [8], the Potency was 35.6 µM (active).
Regarding `C=C[Si](OC(C)=O)(OC(C)=O)OC(C)=O`, the compound was classed as inactive in assay [1] and in [3]. For the same compound, the Potency entry in [2], in assay [4], in [7], in [8] and in assay [5] was “inactive” throughout. Moreover, the Potency in [9] was 39.9 µM (active).
For `CCN(Cc1ccccc1)c1ccccc1`, the outcome in assay [1] and in assay [3] was inactive. Moreover, the Potency entry in [2], in assay [4], in assay [5] and in assay [9] was “inactive” throughout. In addition, the figures for the Potency in assay [7] and in assay [8] were 1.76 µM (active) and 35.1 µM (active), respectively.
With `C=CCCCCCCCCC(=O)OCC`, the call in assay [1] and in assay [3] was inactive. Moreover, the Potency result in assay [2], in [4], in assay [7], in [8] and in assay [9] was “inactive” each time.
Take `CCCCCC(C)N` (stereo not drawn): in [1], the compound was classed as inactive. Moreover, the Potency entry in assay [2], in [4], in assay [11], in assay [13], in assay [14] and in assay [6] was “inactive” each time. Besides, the Potency result in [7], in assay [8], in [10], in [5] and in [9] was “inactive” in each case. Further, the max activation in assay [12] was -3.3%.
For `CC(C)C[C@@H](N)C(=O)O`, the caspase activation in assay [1] was -0.781% [at 19 µM]. In addition, the results for the activity change, negative = cytotoxicity in [2] and in assay [4] were -2.25% [at 19 µM] and 1.16% [at 19 µM], respectively. In addition, the caspase-3/7 activation in assay [3] was -0.0944% [at 19 µM]. Moreover, in assay [5], the activity change, negative = inhibition is 1.04% [at 15.8 µM].
For the compound `C[N+]1(C)CCCC(OC(=O)C(O)(c2ccccc2)c2ccccc2)C1` (stereo not drawn), the Potency entry in assay [2], in [4], in assay [11], in [13], in assay [14] and in assay [7] was “inactive” in each case. Moreover, the Potency entry in assay [8], in assay [10], in [5] and in assay [9] was “inactive” throughout. Besides, the result in assay [3] was inactive. Besides, the max activation in assay [12] was -3.64%. Moreover, the Potency in assay [6] is 4.9 µM (active).
As to `CC1=NS(=O)(=O)c2cc(Cl)ccc2N1`, the compound was called inactive in [1]. Further, the Potency result in assay [2], in assay [4], in assay [6], in assay [7], in assay [8] and in assay [9] was “inactive” in each case. Also, in [10], the Potency is 15.5 µM (active).
Turning to `COc1cc2c(cc1OC)-c1cc3ccc(OC)c(OC)c3c[n+]1CC2`, the outcome in assay [1] and in assay [3] was inactive. Moreover, the Potency result in [11], in assay [8] and in assay [5] was “inactive” each time. Further, the figures for the Potency in [6] and in assay [10] were 9.02 µM (active) and 35.9 µM (active), respectively.
As for `COc1cc(C(=O)NCc2ccc(OCCN(C)C)cc2)cc(OC)c1OC`, the outcome in [1] was inactive. The Potency result in assay [2], in assay [4], in assay [11], in [14], in assay [7] and in assay [8] was “inactive” each time. For the same compound, the Potency entry in assay [10] and in [5] was “inactive” in each case. Besides, the max activation in assay [12] was 4.67%.
